This is an account of results in PubChem BioAssay AID1578 (Sanford-Burnham Center for Chemical Genomics, 2009).

Hit rate of the full screen: of about 290,000 compounds, about 3,000 (1%) were called active. Many of the other results were omitted from the sample, so actives are more common in it than they were. Unmarked numbers belong to inactive results. No stated cut-off is given here; in the data, active means inhibition mostly above about 36% (no sharp cut-off); inactive means mostly below about 34%.

The assay can be described thus: NOD1 signaling inhibitors, primary screen, cell-based, luminescence, uHTS (AID 1578).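 Further: HEK-293T reporter cells stimulated with the NOD1 agonist gamma-tri-DAP.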 Particulars: NOD1-driven NF-kB luciferase reporter cells, at 4 µM, active compounds read high. A general note: Reporter assays use an easily measured gene product as a stand-in for the process of interest.
For orientation: inhibition means the drop in the measured response relative to a control, in per cent. For `Cc1ccnc(NC(=O)Nc2cccc(F)c2)n1`, the inhibition was -65.5%.
With `CC(=O)Nc1nc(-c2ccccc2)c(-c2ccccc2)o1`, the inhibition is -5.3%.
Next, `CN(Cc1ccccc1)C(=O)c1ccccc1NC(=O)c1ccco1`: 54.5% (active).
With `CC1(c2ccccc2)CC(C)(C)N(C(=O)c2cc([N+](=O)[O-])cc([N+](=O)[O-])c2)c2ccccc21` (configuration not stated), the inhibition is -2.3%.
Next, `CC1CCCCC1NC(=O)CSc1nnc(-c2ccccc2)n1N` (configuration not stated): 11.7%.
Consider `Cc1ccc(NC(=O)c2ccc(OC(=O)C(C)Oc3ccc(Cl)cc3C)cc2)cc1` (configuration not stated), for which the inhibition is -12.4%.
`CCOc1ccccc1N1CC(C(=O)N2CCc3ccccc32)CC1=O` (configuration not stated): the inhibition is 17.6%.
Next, `O=C(O)/C=C/C(=O)NC1CC1`: -13.1%; `O=C(CN1C(=O)/C(=C/c2ccccc2F)Sc2ccccc21)NCC1CCCO1` (configuration not stated): 9.1%; `Cc1cc(C)n(C(=O)CNC(=O)c2ccccc2Br)n1`: -28.7%.
Next, `Fc1cccc(Cl)c1CNC(c1ccccc1)c1ccccc1`: 9.2%; `CC(C)c1ccc(NC(=O)COC(=O)CCC(=O)c2cccs2)cc1`: 5.4%.
As to `CCCCn1c(SCC(=O)Nc2cc(C(F)(F)F)ccc2Cl)nnc1C(CC)N(C)C` (configuration not stated), the inhibition is -47.6%.
Next, `CC(/C=C/c1ccccc1)=N\NC(=O)c1ccncc1`: 0.4%.
As for `COc1nc(N/N=C/c2ccc(C)cc2)nc(N2CCCCC2)n1`, the figure is -27.3%; as for `O=[N+]([O-])c1cccc(CN2CCCCCC2)c1`, 82.1% (active).
As for `O=C1c2ccccc2C(=O)C12OC2c1ccc(Cl)cc1` (configuration not stated), the figure is 81.6% (active); as for `Cc1cc(NC(=O)CSc2nccn2C)n(-c2ccccc2)n1`, -0.5%.
In the case of `COc1ccc(-n2c(C)cc(C(=O)CCl)c2C)cc1`, the inhibition was 39.1%.
As for `CCCCCC1CC(=O)N(Cc2ccc(Cl)cc2)C(=O)N1` (configuration not stated), the figure is 7.7%; as for `Clc1ccc(CN2CCC(Cc3ccccc3)CC2)cc1`, -18.7%.
For `O=C(O)c1ccc(S(=O)(=O)N2CCC(Cc3ccccc3)CC2)cc1`, the inhibition is 2.5%.
As for `CCOc1ccc(OCc2cccc(C(=O)N3CCCC3)c2)cc1`, the figure is -38%; as for `Cc1c(NC(=O)C(C#N)=C2CCCCC2)c(=O)n(-c2ccccc2)n1C`, -3.8%.
As for `Cc1cc(OCC(=O)N2CCN(c3ccccc3)CC2)c2c(C)cc(=O)oc2c1`, the figure is -49.6%; as for `C/C(=N\NC(=O)c1ccccc1NC(=O)c1ccc(Cl)cc1)c1ccncc1`, 60.4% (active).
As for `CC(=O)Nc1ccc(Oc2cnccn2)cc1`, the figure is -8.8%; as for `CCCOc1ccc(/C=C/C(=O)Nc2ccc([N+](=O)[O-])cc2)cc1`, 76.6% (active).
For the compound `O=C(CSc1cn[nH]n1)Nc1ccccc1C(F)(F)F`, the inhibition is -20.2%.
Next, `FC(F)(F)c1ccc(/C=N/NC(=S)NC2CCCCC2)cc1`: -19.8%; `CCn1c2ccccc2c2nnc(SCCCn3c(=O)[nH]c4ccccc43)nc21`: -22.4%; `O=C(C/C=N/OCc1ccc(Cl)cc1Cl)c1ccc(Cl)cc1`: 19.3%.
As for `O=C(NC(=S)Nc1ccc2[nH]c(=O)[nH]c2c1)c1cc(Br)ccc1Cl`, the figure is 47.4% (active).
Next, `CNC(=O)CSc1nc2cc(S(=O)(=O)Nc3ccc(OC)cc3)ccc2o1`: -1.2%; `CC1=NN2C(=N)/C(=C\c3ccc(SCc4ccccc4)o3)C(=O)N=C2S1`: 9.5%; `Cc1nn2c3ccccc3n(CC(=O)c3cccs3)c2nc1=O`: 19.3%.
In the case of `Fc1ccc(NC(=S)Nc2cccnc2)cc1Cl`, the inhibition was -27%.
As for `COc1ccccc1COC(=O)Nc1c(C)nn(C)c1Cl`, the figure is 10.8%; as for `N#Cc1sc(NCc2ccccc2)nc1Cl`, -19.1%.
Regarding `FC(F)(F)c1ccc(C2NCCc3sccc32)cc1` (configuration not stated), the inhibition was -38.2%.
Next, `O=C(CCl)Nc1ccc(-c2ccccc2)cc1`: 78.6% (active); `Cc1cc(/C=C2/C(=O)NN(c3ccccc3)C2=O)c(C)n1-c1cccc(O)c1`: -15.4%; `CCC(CC)c1nc(NCCC(=O)O)c2ccccc2n1`: -13.4%.
On to `Cc1sc2ncnc(NCC3COc4ccccc4O3)c2c1C` (configuration not stated), for which the inhibition is 44.6%.
As to `CC1=C/C(=N\NC(=S)NCCc2ccccc2)CC(C)(C)C1`, the inhibition is -43.4%.
For `CC1(C)C2CCC1(C)C(OC(=O)C[n+]1ccccc1N)C2` (configuration not stated), the inhibition is -14.7%.
Turning to `COc1ccc(CNC(=O)CN2CCN(c3cccc(C)c3C)CC2)cc1`, the inhibition is -3.6%.
Next, `CC(=O)OCC(=O)Nc1cc(S(=O)(=O)N2CCCCCC2)ccc1Cl`: -22.1%.
Next, `CCOC(=O)c1[nH]c(C)c(C(=O)OCC)c1C`: -5.4%.
As for `Cc1ccc(C)c(Sc2ccc(NC(=O)CCl)cc2)c1`, the figure is 19.3%; as for `COc1ccc2nc(C)cc(SCC(=O)NNC(=O)COc3ccccc3)c2c1`, 9.9%.
As to `CC(C)(C)c1ccc(-c2cn(-c3ccc(Br)cc3)c3[n+]2CCCS3)cc1`, the inhibition was 57.2% (active).
Next, `COc1ccc(OC)c(NC(=S)NC(=O)c2ccc(Br)o2)c1`: -27.7%.
Next, `CCCn1c(=O)c(C(=O)Nc2cnccn2)c(O)c2ccccc21`: -22.7%.
As for `Cn1c(=O)c2c(nc3n2CC(COc2ccccc2)O3)n(C)c1=O` (configuration not stated), the figure is -8.7%; as for `C/C(=N/NC(=O)c1nnn(-c2nonc2N)c1-c1ccccc1)c1ccncc1`, -26.6%.
For the compound `COc1ccc(-n2c(Cc3cccn3C)nnc2SCC(=O)Nc2ccccc2OC)cc1`, the inhibition is 55%.
As for `CCSc1nnc(NC(=O)c2ccc(Br)s2)s1`, the figure is -37.5%.
As for `COc1ccc2cc(C#N)c(N3CCOCC3)nc2c1`, the figure is 2.7%; as for `O=C(CSc1nc2scc(-c3ccccc3)c2c(=O)[nH]1)NC1CCCCC1`, 67.6% (active); as for `CCOc1ccc(-c2c(C)sc3nc[nH]c(=O)c23)cc1`, -20.6%.
Next, `C(=N\Nc1nc2ccccc2[nH]1)/c1c[nH]c2ccccc12`: 34.5%; `CCCc1cc(-c2n[nH]c(=S)n2-c2cccc(C)c2)cs1`: -9.6%; `O=C(C[n+]1cc(-c2ccc(F)cc2)n2c1CCC2)Nc1nc(-c2ccc(F)cc2)cs1`: 11.7%.
For `CC(=O)Oc1c(I)cc(I)cc1C(=O)Nc1ccc(Cl)cc1`, the inhibition was 85.8% (active).
Turning to `COc1ccc(CNC(=O)C(c2ccco2)N(Cc2cccs2)C(=O)Cc2cccs2)cc1` (configuration not stated), the inhibition is 2%.
On to `Cc1cc(C)nc(NS(=O)(=O)c2ccc(NC(=O)c3ccccc3[N+](=O)[O-])cc2)n1`, for which the inhibition was -22.1%.
As for `Nc1nonc1C(=O)N/N=C/c1ccc(Br)o1`, the figure is -6%.
As for `CCOC(=O)/C(=N/Nc1ccc(OC)cc1)N1CCCc2ccccc21`, the figure is -9.8%.
Next, `COc1ccc(NC(=O)CSc2[nH]c(=O)cc(C)c2C#N)cc1OC`: -23.7%; `COC(=O)CSc1nnc(CNC(=O)c2cccs2)n1-c1cccc(C)c1`: -22.2%; `Cc1cc(-c2ccc(C(C)C)c(S(=O)(=O)NCCN3CCC(C)CC3)c2)on1`: -17.2%.
Turning to `Cc1cc(C)c2cc(CN(CCO)Cc3nnnn3Cc3ccccc3)c(=O)[nH]c2c1`, the inhibition was -12.5%.
As for `CCc1ccc(-n2c(SCC(=O)N3CCC(C(=O)O)CC3)nnc2-c2ccncc2)cc1`, the figure is -31.9%.
Turning to `COC(=O)C1Cc2ccccc2CN1C(=O)CCl` (configuration not stated), the inhibition was 39.2%.
As for `CC(=O)/C(N=Nc1cccc(C(F)(F)F)c1)=C(\C)O`, the figure is -26.4%; as for `NS(=O)(=O)c1cccc(NC(=O)CSc2nn(-c3ccccc3)c(=S)s2)c1`, 39.5%.
Next, `COc1ccc(-c2csc(-c3[nH]cnc3N)n2)cc1`: -36.1%.
Next, `COc1ccccc1OCc1ccc(C(=O)N2CCOCC2)o1`: -11%; `CCOC(=O)NC(=O)/C(C#N)=N\Nc1ccc(Cl)cc1`: -37.5%.
With `COC(=O)c1sc(NC(=S)NC(=O)c2cccc(Br)c2)nc1C`, the inhibition was 25.2%.
As for `c1ccc(-c2noc(-c3ccc4c(c3)OCO4)n2)cc1`, the figure is -47.3%; as for `CCn1c(=N)n(CC(O)c2ccco2)c2ccccc21` (configuration not stated), 11%; as for `COc1ccc(NC(=O)c2cc([N+](=O)[O-])ccc2N2CCCC2)cc1`, -23.7%.
As for `COC(=O)c1sccc1NC(=O)/C=C/C(=O)O`, the figure is -34.3%; as for `CCOC(=O)c1c(C)[nH]c(C)c1S(=O)(=O)N(C)CC(=O)NCc1cccc(Br)c1`, -19.6%; as for `C=CCn1c(C)cc(C2=NNC(=NCc3ccccc3)SC2)c1C`, -61.6%.
Next, `O=C(COc1ccc(Br)cc1)NCCCn1ccnc1`: 62.4% (active); `Cc1c(N)cc[n+](CC(=O)c2ccccc2)c1C`: -3.9%.
On to `CC1CN(S(=O)(=O)c2ccc(C(=O)Nc3ccc(S(=O)(=O)Nc4ncccn4)cc3)cc2)CC(C)O1` (configuration not stated), for which the inhibition was -34.7%.
Next, `Cc1nn(C)cc1CN1CCC(n2nccc2NC(=O)CCCc2ccccc2)CC1`: -26.7%; `COC(=O)c1cccc(NC(=O)/C(=C\c2ccccc2)NC(=O)c2ccccc2Cl)c1`: -35.1%.
With `CCCCCN(C(=O)NC(=O)NC(C)CC)S(C)(=O)=O` (configuration not stated), the inhibition was -3.8%.
Next, `CCCOc1cccc(C2C(C(=O)c3ccco3)=C(O)C(=O)N2c2nnc(C)s2)c1` (configuration not stated): -7.8%.
Next, `Cc1ccc(C)c(OCC(=O)Nc2cccc(S(=O)(=O)NC3=NCCCCC3)c2)c1`: -2.9%; `O=C1CSc2ccc(S(=O)(=O)CCC(=O)NC3CCCCC3)cc2N1`: -26.4%; `COc1ccc(NC(=O)CN2C(=O)NC(C)(c3ccccc3)C2=O)cc1Cl` (configuration not stated): -50.5%.
As for `Cc1ccc(C(=O)NC(=S)N2CCN(C)CC2)cc1`, the figure is -21.2%.
`O=C(O)CN1C(=O)/C(=C/c2ccc(SCc3ccccc3)o2)SC1=S`: the inhibition is -39.2%.
As for `CSc1cccc(NS(=O)(=O)c2ccccc2)c1`, the figure is -20.4%; as for `c1ccc(OCc2nnc3sc(C4COc5ccccc5O4)nn23)cc1` (configuration not stated), 1.5%.
In the case of `O=C(O)c1[nH]c2ccccc2c1C(c1cc(Br)ccc1O)c1c(C(=O)O)[nH]c2ccccc12`, the inhibition is 76.6% (active).
